Consider six compounds from PubChem BioAssay (NCATS).

Assay [1] in a line: AP1 Signaling Pathway (AID 357; active = well fitted curve in either direction with a large enough effect, not every such curve was filed as active;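 note: ME-180 reporter cells stimulated with EGF at its EC50 level; % is set by controls: 0 for no effect and ±100 for the full control effect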). The essentials: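 Read-out was the 460nm/530nm emission ratio (excitation 405nm) after CCF4 loading for 2.5 hours at room temperature. Cells carried an AP-1-driven beta-lactamase reporter, were stimulated with EC50 EGF plus compound for 5 hours, and AC50 values came from titrations.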
A short description of assay [2]: NFAT Signaling Pathway (AID 444; active = well fitted curve in either direction with a large enough effect, not every such curve was filed as active;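 note: carbachol stimulus at about its EC50 of 1 µM final; % is set by controls: 0 for no effect and ±100 for the full control effect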). To be noted: Jurkat NFAT-bla M1, carbachol, beta-lactamase ratio, 5 h. The essentials:
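Jurkat cells with NFAT-driven β-lactamase reporter and co-expressed M1 receptor, stimulated with carbachol (final 1 uM, ~EC50), compound titration, 5 h at 37 °C. CCF4 loaded 1 h at RT; 460/530 nm ratio gave %activity and AC50.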

The nature of assay [3]: Stat Signaling Pathway (AID 446; active = well fitted curve in either direction with a large enough effect, not every such curve was filed as active;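 note: ME-180 cervical cancer cells given 40 pM IL-6 alongside compound; SIE-controlled beta-lactamase reporter measured as 460/530 nm FRET emission ratio; % is set by controls: 0 for no effect and ±100 for the full control effect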). The essentials:
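Overnight-plated ME-180 cells bearing a STAT Inducible Element beta-lactamase reporter; 5 h co-exposure to compound and 40 pM IL-6; values normalized to 300 pM IL-6 and 125 nM JAK inhibitor controls.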

In assay [4] the target is Glucocorticoid receptor (Homo sapiens) (UniProt P04150). The assay is described as follows: GR-GFP Redistribution (AID 450;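 active = compounds whose dose series gives a full or clear partial fitted curve of increased nuclear translocation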; note: potency is the fitted concentration of half-maximal effect). Conditions: U2OS GR-GFP nuclear translocation, laser cytometry, 2 h.
Chain of Glucocorticoid receptor (Homo sapiens) (P04150 whole entry, looked up, the tested form may be a part): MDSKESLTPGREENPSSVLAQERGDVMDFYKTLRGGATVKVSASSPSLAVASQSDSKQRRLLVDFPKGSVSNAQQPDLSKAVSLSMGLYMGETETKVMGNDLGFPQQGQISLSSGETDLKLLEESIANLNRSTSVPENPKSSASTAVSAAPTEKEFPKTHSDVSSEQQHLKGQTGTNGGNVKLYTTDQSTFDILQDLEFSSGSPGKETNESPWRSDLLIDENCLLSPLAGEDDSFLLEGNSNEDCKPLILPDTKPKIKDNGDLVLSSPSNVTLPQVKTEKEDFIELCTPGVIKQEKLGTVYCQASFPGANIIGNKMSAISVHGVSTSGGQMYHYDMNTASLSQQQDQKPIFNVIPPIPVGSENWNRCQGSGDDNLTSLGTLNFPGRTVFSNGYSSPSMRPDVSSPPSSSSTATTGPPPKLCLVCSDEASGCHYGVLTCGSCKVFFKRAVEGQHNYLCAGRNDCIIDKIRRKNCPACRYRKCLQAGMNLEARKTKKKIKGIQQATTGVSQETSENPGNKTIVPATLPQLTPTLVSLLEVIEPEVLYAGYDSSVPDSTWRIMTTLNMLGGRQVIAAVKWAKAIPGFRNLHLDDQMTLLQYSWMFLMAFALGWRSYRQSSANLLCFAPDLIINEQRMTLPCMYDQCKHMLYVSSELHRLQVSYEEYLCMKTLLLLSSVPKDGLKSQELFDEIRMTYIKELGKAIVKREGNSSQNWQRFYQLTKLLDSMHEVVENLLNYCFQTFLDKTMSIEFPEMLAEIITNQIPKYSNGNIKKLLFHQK
For assay [5] the target is unchanged. The assay is described as follows: GR-EFC Redistribution (AID 451; calls by dose curve; note: potency is the fitted concentration of half-maximal effect). Conditions: CHO-K1 GR-EFC translocation, beta-gal luminescence, 2 h. In a few lines: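 CHO-K1 cells expressing nuclear EA and GR-ED fragments of b-gal; compounds titrated up to 46 uM final, 2 h at 37 C. GR nuclear translocation read as complemented b-gal luminescence after 1 h RT detection.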

Assay [6] concerns the target Mitogen-activated protein kinase 10 (Mus musculus) (UniProt Q61831). The assay is described as follows: JNK3 AlphaScreen Assay (AID 530; active = well fitted curve in either direction with a large enough effect, not every such curve was filed as active;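 note: kinase came from lysate of stimulated human HepG2 cells; signal reports phosphorylation of biotinylated GST-cJun 1-79 at Ser73 with 10 µM ATP; % is set by controls: 0 for no effect and ±100 for the full control effect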). In a few lines: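 Activity was read by AlphaScreen after JNK3-containing HepG2 lysate (cytokine pre-activated) phosphorylated biotinylated GST-cJun with 10 uM ATP at room temperature. Phospho-Ser73 cJun antibody with Protein-A acceptor beads provided detection.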

In assay [7] the target is 3',5'-cyclic-AMP phosphodiesterase 4B (Homo sapiens) (UniProt Q07343). The assay is described as follows: qHTS Assay for Inhibitors of PDE-IV (AID 607; active = well fitted activation curve with a large enough effect in the main read-out, with a control signal flat, not every such curve was filed as active; note: % of control where 0% means no effect). In a few lines:
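Live HEK293 cells with a modified cyclic nucleotide-gated (CNG) channel report intracellular cAMP via membrane-potential dye fluorescence (ex 535/em 590 nm). Endogenous PDE-IV was targeted. Compounds were tested at up to 22.9 uM final; RO 20-1724 100 uM served as control.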

For assay [8], the target named is Cytochrome P450 3A4 (Homo sapiens) (UniProt P08684). The assay is described as follows: qHTS Assay for Activators of Cytochrome P450 3A4 (AID 885). Note: nearly all actives have a fitted effect of over 65% in size. The essentials:
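Using 20nM recombinant human CYP3A4 in potassium phosphate (200mM), substrate Luciferin-PPXE at 25uM, luminescent luciferin detection followed a 60-min RT NADPH reaction; data scaled to 57 uM ketoconazole.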

The nature of assay [9]: qHTS Assay for Lipid Storage Modulators (AID 1519; calls by dose curve). Conditions: Drosophila S3 cells, BODIPY lipid droplet/cell ratio, laser cytometry, cells loaded with oleic acid. The essentials:
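Cells seeded at 5,000 per well were treated with compounds over a concentration series and loaded with oleic acid (400 uM, as added). Lipid droplet fluorescence (488 nm excitation, 500-530 nm channel) was read by laser-scanning cytometry and normalized to 20 uM Triacsin C.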

Assay [10] addresses Ubiquitin carboxyl-terminal hydrolase 1 (Homo sapiens) (UniProt O94782). The assay is described as follows: Inhibitors of USP1/UAF1: Pilot qHTS (AID 504865).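 Note: rhodamine fluorescence freed from ubiquitin-rhodamine substrate followed over time; top concentration of the series differs between compounds; % is set by controls: 0 for no effect and ±100 for the full control effect; nearly all actives have a fitted effect of over 35% in size.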 In a few lines:
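In 50mM HEPES pH 7.8 containing 0.5mM EDTA, 1mM TCEP, 0.1 mg/ml BSA and 0.01% Tween-20, 1nM USP1/UAF1 is exposed to compound for 15 min, then Ub-Rho (150nM final) is added and fluorescence is read over time.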

Assay [11] deals with Cytochrome P450 1A2 (Homo sapiens) (UniProt P05177). The assay is described as follows: p450-cyp1a2 (AID 410; calls by dose curve;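 note: -100% = full effect of reference inhibitor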). The essentials: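 O-Demethylation of luciferin 6' methyl ether by human CYP1A2 is monitored as luciferase luminescence. Substrate sits at Km (100uM); enzyme is 20nM. Values are scaled to 57 uM furafylline as maximal inhibition.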
Chain of Cytochrome P450 1A2 (Homo sapiens) (P05177 whole entry, looked up): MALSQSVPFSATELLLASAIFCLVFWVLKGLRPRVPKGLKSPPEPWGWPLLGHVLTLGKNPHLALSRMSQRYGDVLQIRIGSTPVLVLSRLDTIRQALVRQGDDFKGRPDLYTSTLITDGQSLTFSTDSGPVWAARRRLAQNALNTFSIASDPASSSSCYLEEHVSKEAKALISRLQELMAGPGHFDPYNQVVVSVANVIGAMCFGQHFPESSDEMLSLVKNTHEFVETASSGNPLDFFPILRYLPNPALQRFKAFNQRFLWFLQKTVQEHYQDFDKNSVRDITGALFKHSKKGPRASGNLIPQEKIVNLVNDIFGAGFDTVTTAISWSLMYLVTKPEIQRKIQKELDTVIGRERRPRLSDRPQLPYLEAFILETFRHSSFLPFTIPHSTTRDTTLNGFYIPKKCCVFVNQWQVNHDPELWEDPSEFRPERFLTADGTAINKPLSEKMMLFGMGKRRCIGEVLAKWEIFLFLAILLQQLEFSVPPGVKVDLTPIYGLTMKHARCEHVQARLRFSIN
Assay [12] deals with ATP-dependent 6-phosphofructokinase (Trypanosoma brucei brucei) (UniProt O15648). The assay is described as follows: qHTS Assay to Find Inhibitors of T. brucei phosphofructokinase: hit validation (AID 492961). Note: % is set by controls: 0 for no effect and ±100 for the full control effect. The essentials:
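Luminescence from ADP-Glo reports ADP generated as T. brucei PFK (1.25 nM) phosphorylates 0.5 mM fructose-6-phosphate using 0.1 mM ATP. Reactions ran 45 min at room temperature, pH 8.0.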

For assay [13], the target named is Luciferin 4-monooxygenase (Photinus pyralis) (UniProt P08659). The assay is described as follows: Biochemical firefly luciferase enzyme assay for NPC (AID 624030).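 Note: purified P. pyralis luciferase at 10 nM with luciferin and ATP substrate; 0% = DMSO and -100% = full luciferase inhibition by PTC124 control; nearly all actives have a fitted effect of over 70% in size.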 In a few lines: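 Purified P. pyralis luciferase at 10 nM in 50 mM Tris Acetate (final), luminescence read within 5 minutes of enzyme addition to compounds. Activity normalised to PTC124 versus DMSO; concentration-response curves classed by r2, magnitude and activity.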
Chain of Luciferin 4-monooxygenase (Photinus pyralis) (P08659 whole entry, looked up): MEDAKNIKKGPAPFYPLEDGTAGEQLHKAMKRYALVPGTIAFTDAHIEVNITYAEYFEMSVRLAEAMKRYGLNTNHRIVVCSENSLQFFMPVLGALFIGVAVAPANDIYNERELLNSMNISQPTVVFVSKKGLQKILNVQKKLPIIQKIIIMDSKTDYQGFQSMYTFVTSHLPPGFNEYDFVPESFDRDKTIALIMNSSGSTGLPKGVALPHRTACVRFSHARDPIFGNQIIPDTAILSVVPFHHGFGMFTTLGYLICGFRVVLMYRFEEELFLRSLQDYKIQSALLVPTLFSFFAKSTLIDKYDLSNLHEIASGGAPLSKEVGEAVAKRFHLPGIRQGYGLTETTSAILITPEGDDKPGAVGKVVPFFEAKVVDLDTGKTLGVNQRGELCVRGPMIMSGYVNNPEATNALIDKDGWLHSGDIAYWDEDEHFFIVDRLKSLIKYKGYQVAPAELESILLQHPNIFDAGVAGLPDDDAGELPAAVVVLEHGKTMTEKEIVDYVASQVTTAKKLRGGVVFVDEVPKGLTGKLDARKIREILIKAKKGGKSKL

Assay [14] can be described thus: S16 Schwann cell PMP22 intronic element firefly luciferase assay (AID 624032).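 Note: plate controls were DMSO for no effect and PTC124 positive control mean for full effect; nearly all actives have a fitted effect of over 30% in size.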 The essentials: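 Rat S16 Schwann cells stably carrying firefly luciferase driven by a PMP22 intronic element, in 10% FBS, treated 24 h at 37 C. ONE-Glo luminescence normalized to PTC124 control and DMSO (0%); curves classed by r2, magnitude and activity.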
Assay [15] can be described thus: qHTS profiling for inhibitors of Plasmodium falciparum proliferation (AID 504749).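 Note: 0% = DMSO vehicle and full inhibition = artemisinin control; nearly all actives have a fitted effect of over 60% in size.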 To be noted: P. falciparum in erythrocytes, SYBR Green DNA, 72 h. The essentials:
(§1)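 Each compound contacts P. falciparum-infected red blood cells for 72 h at 37 C; lysis buffer (Tris, EDTA, saponin, Triton X, SYBR Green I) is added and fluorescence measured next morning; values normalized to controls.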

The test system of the next assay is C2A. Described as above. To be noted: P. falciparum in erythrocytes, SYBR Green DNA, 72 h; series mostly up to 28.7 µM. The essentials: as §1
In a further assay the test system is CP192. The description is as above. Conditions: P. falciparum in erythrocytes, SYBR Green DNA, 72 h; series mostly up to 28.7 µM. The essentials: as §1
A further assay concerns CP262. Described as above. Conditions: P. falciparum in erythrocytes, SYBR Green DNA, 72 h; series mostly up to 28.7 µM. The essentials: as §1
Another assay relates to CP286. The description is as above. Conditions: P. falciparum in erythrocytes, SYBR Green DNA, 72 h; series mostly up to 28.7 µM. In a few lines:
as §1

For a further assay, the system named is FAB9. Described as above. To be noted: P. falciparum in erythrocytes, SYBR Green DNA, 72 h; series mostly up to 28.7 µM. The essentials: as §1
Setting [16] is: measured here: cell count channel max response.
[17] abbreviates: measured here: lipid channel max response.

Each structure is given as a SMILES string. Several values for one entry are separate records, joined by “and”; a condition that tells them apart may be missing. Equal entries are not always repeated. Inconclusive results are not listed. Activity calls are given as the source filed them. Unless noted, calls come from the whole dose curve; as a rule, active = well fitted curve in the direction sought with a large enough effect; inconclusive = small, poorly fitted or top-dose-only effect, or another doubt; inactive = no such curve, though single readings can be large; an effect the other way counts as inactive or inconclusive.

Chain of Cytochrome P450 3A4 (Homo sapiens) (P08684 whole entry, looked up): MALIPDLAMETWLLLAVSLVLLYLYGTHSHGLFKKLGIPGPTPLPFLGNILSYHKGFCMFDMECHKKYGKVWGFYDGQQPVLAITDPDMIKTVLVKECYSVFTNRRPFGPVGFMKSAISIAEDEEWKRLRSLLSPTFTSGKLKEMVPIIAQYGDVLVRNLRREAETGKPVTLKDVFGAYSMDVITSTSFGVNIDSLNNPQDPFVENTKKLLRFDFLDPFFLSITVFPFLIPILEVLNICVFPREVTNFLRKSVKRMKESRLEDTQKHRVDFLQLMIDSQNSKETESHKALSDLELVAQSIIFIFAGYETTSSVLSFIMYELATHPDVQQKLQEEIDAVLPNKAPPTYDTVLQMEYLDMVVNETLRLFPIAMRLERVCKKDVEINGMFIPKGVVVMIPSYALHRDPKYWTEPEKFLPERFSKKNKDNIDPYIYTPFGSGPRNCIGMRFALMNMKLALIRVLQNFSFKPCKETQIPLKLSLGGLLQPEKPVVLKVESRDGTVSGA
Chain of Ubiquitin carboxyl-terminal hydrolase 1 (Homo sapiens) (O94782 whole entry, looked up): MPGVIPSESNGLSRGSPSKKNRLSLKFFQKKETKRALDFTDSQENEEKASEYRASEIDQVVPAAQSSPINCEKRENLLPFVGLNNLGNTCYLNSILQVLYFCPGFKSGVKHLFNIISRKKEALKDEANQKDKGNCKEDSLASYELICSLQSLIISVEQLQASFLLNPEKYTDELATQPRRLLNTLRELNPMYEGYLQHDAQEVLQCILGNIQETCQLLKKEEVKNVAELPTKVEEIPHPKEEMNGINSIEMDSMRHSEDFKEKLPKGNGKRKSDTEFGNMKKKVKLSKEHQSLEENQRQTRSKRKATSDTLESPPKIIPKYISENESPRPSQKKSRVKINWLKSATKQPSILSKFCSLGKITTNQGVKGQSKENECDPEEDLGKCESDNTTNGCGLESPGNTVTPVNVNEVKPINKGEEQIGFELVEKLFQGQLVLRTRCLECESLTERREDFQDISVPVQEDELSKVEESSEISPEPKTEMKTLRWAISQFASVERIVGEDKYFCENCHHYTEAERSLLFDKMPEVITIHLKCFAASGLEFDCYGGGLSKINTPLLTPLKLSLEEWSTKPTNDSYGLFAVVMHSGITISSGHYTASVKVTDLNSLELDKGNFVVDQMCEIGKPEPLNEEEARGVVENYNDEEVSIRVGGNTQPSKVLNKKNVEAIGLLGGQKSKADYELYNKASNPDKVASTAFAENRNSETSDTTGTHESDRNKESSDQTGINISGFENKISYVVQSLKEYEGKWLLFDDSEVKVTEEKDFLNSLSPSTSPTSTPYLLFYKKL
Chain of 3',5'-cyclic-AMP phosphodiesterase 4B (Homo sapiens) (Q07343 whole entry, looked up): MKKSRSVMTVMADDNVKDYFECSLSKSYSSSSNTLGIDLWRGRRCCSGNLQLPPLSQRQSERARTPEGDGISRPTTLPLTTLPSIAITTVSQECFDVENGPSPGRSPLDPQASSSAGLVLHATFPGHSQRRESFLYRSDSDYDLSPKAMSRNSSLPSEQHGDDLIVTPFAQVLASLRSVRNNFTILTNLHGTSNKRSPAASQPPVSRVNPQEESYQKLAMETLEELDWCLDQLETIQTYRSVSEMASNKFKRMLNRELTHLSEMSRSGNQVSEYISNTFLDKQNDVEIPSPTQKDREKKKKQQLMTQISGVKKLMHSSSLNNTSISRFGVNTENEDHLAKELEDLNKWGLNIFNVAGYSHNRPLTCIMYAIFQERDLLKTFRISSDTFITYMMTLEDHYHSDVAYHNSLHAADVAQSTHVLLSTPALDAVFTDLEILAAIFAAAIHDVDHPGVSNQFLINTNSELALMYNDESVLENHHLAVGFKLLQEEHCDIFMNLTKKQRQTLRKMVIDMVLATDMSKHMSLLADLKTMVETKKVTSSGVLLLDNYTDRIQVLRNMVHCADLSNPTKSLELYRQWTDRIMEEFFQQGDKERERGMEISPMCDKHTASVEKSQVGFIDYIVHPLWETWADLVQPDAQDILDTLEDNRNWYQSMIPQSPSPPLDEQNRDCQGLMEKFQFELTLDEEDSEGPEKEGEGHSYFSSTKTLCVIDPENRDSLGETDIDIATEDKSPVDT
Chain of ATP-dependent 6-phosphofructokinase (Trypanosoma brucei brucei) (O15648 whole entry, looked up): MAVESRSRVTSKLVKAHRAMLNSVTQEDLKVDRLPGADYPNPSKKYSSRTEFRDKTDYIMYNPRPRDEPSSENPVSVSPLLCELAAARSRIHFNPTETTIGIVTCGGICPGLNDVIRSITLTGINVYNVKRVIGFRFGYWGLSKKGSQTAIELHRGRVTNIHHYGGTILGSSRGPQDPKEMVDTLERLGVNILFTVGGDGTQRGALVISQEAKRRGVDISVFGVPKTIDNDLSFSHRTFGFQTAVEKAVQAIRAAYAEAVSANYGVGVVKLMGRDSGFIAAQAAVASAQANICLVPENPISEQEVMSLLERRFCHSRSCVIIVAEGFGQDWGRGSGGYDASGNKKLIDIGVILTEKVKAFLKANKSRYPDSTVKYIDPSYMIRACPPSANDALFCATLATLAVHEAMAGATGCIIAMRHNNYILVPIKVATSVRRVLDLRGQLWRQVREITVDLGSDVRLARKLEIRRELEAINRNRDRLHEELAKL

On to `Cc1nc2cnc(N3CCNCC3)nc2n(C)c1=O`, for which the result in assay [1], in assay [3] and in assay [6] was inactive. For the same compound, the activity change, negative = inhibition in assay [2] (at 7.69 µM (top of the series)) is 5.09% (inactive); in [9] (at 57.5 µM (top of the series)), 5.19% (inactive). For the same compound, the figures for the Potency in assay [4] and in assay [5] were > 9.22 µM (inactive) and > 46 µM (inactive), respectively. Also, the Potency result in assay [7] and in assay [8] was “inactive” throughout. For the same compound, the max response amounted to 18.7% in assay [9] (setting [16]) and 25.8% in [9] (setting [17]).
With `ClC1=C(Cl)C2(Cl)C3C4C=CC(C4)C3C1(Cl)C2(Cl)Cl` (stereo unspecified), the call in [6] was inactive. Moreover, the Potency result in [8] and in assay [10] was “inactive” each time. For the same compound, the activity change, negative = inhibition in [9] (at 57.5 µM (top of the series)) was 4.06% (inactive). The max response is 9.06% in [9] (setting [16]) and 23.4% in assay [9] (setting [17]).
Consider `CCNC[C@H](O)c1cccc(O)c1`, for which the call in [1], in [3] and in assay [6] was inactive. Besides, the Potency entry (in [11]; in assay [7]; in assay [12]; in assay [13]; in assay [14]; in the assay with C2A) was “inactive” each time. Further, the Potency entry in the assay with CP192, with CP262, in the assay with CP286 and in the assay on FAB9 was “inactive” throughout. For the same compound, the values for the activity change, negative = inhibition in assay [2] (at 17.2 µM (top of the series)) and in [9] (at 25.7 µM (top of the series)) were -13.2% (inactive) and -1.26% (inactive), respectively. For the same compound, the Potency in [4] and in assay [5] was > 20.6 µM (inactive) each time. Moreover, the max response is -11.3% in assay [9] (setting [16]) and -12.3% in assay [9] (setting [17]). Besides, the activity, negative = inhibition in assay [15] (at 12.8 µM (top of the series), parasite line A) was -4.47% (inactive); in assay [15] (at 12.8 µM (top of the series), parasite line B), 2.63% (inactive).
`COc1ccc(OC)c([C@H](O)[C@H](C)N)c1`: the outcome in [1], in assay [3] and in [6] was inactive. The Potency entry in [11], in assay [7] and in [10] was “inactive” each time. Also, the activity change, negative = inhibition in assay [2] (at 17.2 µM (top of the series)) is 4.39% (inactive); in assay [2] (at 38 µM (top of the series)) it was 2.27% (inactive); in assay [9] (at 25.7 µM (top of the series)), 1.13% (inactive). Besides, the Potency was > 46 µM (inactive) and > 20.6 µM (inactive) in assay [4]; > 46 µM (inactive) and > 20.6 µM (inactive) in [5]. In addition, the max response in assay [9] (setting [16]) was found to be 7.1%; in assay [9] (setting [17]) it was 6.97%.
With `O=S1OCC2C(CO1)C1(Cl)C(Cl)=C(Cl)C2(Cl)C1(Cl)Cl` (stereo unspecified), the result in assay [6] was inactive. In addition, the Potency entry in assay [8] and in [10] was “inactive” throughout. Besides, the activity change, negative = inhibition in assay [9] (at 57.5 µM (top of the series)) is 5.66% (inactive). The max response in assay [9] (setting [16]) was -0.733%; in assay [9] (setting [17]), 5.32%.
With `CC[C@@]1(c2ccc(N)cc2)CCC(=O)NC1=O`, the call in assay [1], in assay [3] and in assay [6] was inactive. In addition, the Potency entry in [11], in [7], in [8], in assay [12], in assay [10] and in assay [13] was “inactive” in each case. Besides, the Potency result (in assay [14]; in the assay with C2A; in the assay on CP192; in the assay with CP262; in the assay with CP286; with FAB9) was “inactive” in each case. Moreover, the activity change, negative = inhibition in [2] (at 17.2 µM (top of the series)) was -14.6% (inactive); in assay [2] (at 38 µM (top of the series)) it was 6.21% (inactive); in assay [9] (at 25.7 µM (top of the series)), 0.179% (inactive). Further, the Potency is > 46 µM (inactive) and > 20.6 µM (inactive) in assay [4]; > 46 µM (inactive) and > 20.6 µM (inactive) in assay [5]. Besides, the max response in assay [9] (setting [16]) was -3.22%; in assay [9] (setting [17]), -2.21%. Further, the activity, negative = inhibition in assay [15] (at 28.7 µM (top of the series), parasite line A) is 3.34% (inactive); in assay [15] (at 28.7 µM (top of the series), parasite line B), 3.27% (inactive).
